Some test systems named below: NCI-H23 lung; NCI-H226 lung; NCI-H322M lung; HOP-62 NSCLC; NCI-H460 lung; HOP-92 NSCLC; NCI-H522 lung; A549/ATCC NSCLC; 786-0 renal; COLO 205 colon; DU-145 prostate; K-562 leukemia; MALME-3M melanoma; RXF 393 renal; SF-268 CNS; SF-295 CNS; SF-539 CNS; UACC-257 melanoma; M14 melanoma; MDA-MB-231 breast.
Experiment in all cases: NCI-60 one-dose screen, 48 h (100 = growth as untreated, 0 = no growth, -100 = all killed)
What all share (conditions): 10 µM unless noted

Compounds without any hit were thinned out: in the full panel of roughly 83,000, 20% have a hit.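 A percent growth of 40 corresponds to 60% growth inhibition; 0 means no net growth; -100 means all cells died. Active threshold: below 10.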 A number with no mark means an inactive call. Calls of active or inactive are those of the source.

Consider `CC(C)N=C(N)/N=C(\N)Nc1ccc2ccc3ccccc3c2c1`, for which the growth was -88.1% (active) in the assay with NCI-H23 lung; -67.6% (active) with NCI-H226 lung; -89.9% (active) with NCI-H322M lung; -84.5% (active) in the assay on HOP-62 NSCLC; -58.1% (active) with NCI-H460 lung; -68.6% (active) in the assay with HOP-92 NSCLC. For the same molecule, the growth in the assay with NCI-H522 lung was -84.8% (active); in the assay on A549/ATCC NSCLC, -65.2% (active); in the assay on 786-0 renal, -70.1% (active); with COLO 205 colon it was -92% (active); in the assay with DU-145 prostate, -89.5% (active); in the assay with K-562 leukemia, -42.3% (active). In addition, the growth in the assay with MALME-3M melanoma was -89.6% (active); in the assay on RXF 393 renal, -89.7% (active); in the assay on SF-268 CNS, -64.7% (active); with SF-295 CNS it was -89.1% (active); in the assay with SF-539 CNS, -98.9% (active); with UACC-257 melanoma, -79.1% (active). Also, the growth in the assay on M14 melanoma was -76.8% (active).
As to `CCCCCCCCC(=O)OCCCC(CCC(CCC1CCCO1)OC(=O)CCCCCCCC)OC(=O)CCCCCCCC` (stereo not given), the growth is 104% with NCI-H23 lung; 104% in the assay on NCI-H226 lung; 102% in the assay with NCI-H322M lung; 95.6% in the assay with HOP-62 NSCLC; 111% with NCI-H460 lung; 99% in the assay on HOP-92 NSCLC. Also, the growth in the assay with NCI-H522 lung was 70.8%; in the assay on A549/ATCC NSCLC, 104%; in the assay on 786-0 renal, 97%; in the assay on COLO 205 colon, 111%; in the assay on DU-145 prostate it was 106%; with K-562 leukemia, 115%. Further, the growth with MALME-3M melanoma was 109%; with RXF 393 renal, 107%; with SF-268 CNS it was 95.7%; in the assay with SF-295 CNS, 94.4%; in the assay on SF-539 CNS it was 97.3%; with UACC-257 melanoma, 99.9%. Further, the growth in the assay on M14 melanoma was 111%.
As for `COc1ccc2nc3cc(Cl)ccc3c(NCCCCCN3CCCCC3)c2c1`, the growth was -49.1% (active) in the assay on NCI-H23 lung; -39.8% (active) in the assay with NCI-H226 lung; -34% (active) with NCI-H322M lung; -31.6% (active) in the assay with HOP-62 NSCLC; -62.9% (active) in the assay with NCI-H460 lung; -56.4% (active) with HOP-92 NSCLC. Moreover, the growth in the assay with NCI-H522 lung is -71.6% (active); in the assay with A549/ATCC NSCLC, -33.1% (active); in the assay on 786-0 renal it was -73.4% (active); with COLO 205 colon, -89.4% (active); with DU-145 prostate, -3.46% (active); with K-562 leukemia, -13.9% (active). Further, the growth in the assay on MALME-3M melanoma is -84.7% (active); in the assay with RXF 393 renal it was -72.1% (active); in the assay on SF-268 CNS it was -36.4% (active); in the assay on SF-295 CNS, 43.2%; in the assay with SF-539 CNS, -89.7% (active); with UACC-257 melanoma it was -74.8% (active). The growth in the assay with M14 melanoma was -81.9% (active).
For the molecule `COc1cc([C@@H]2c3cc4c(cc3[C@H](OC3OC5COC(c6ccccc6)OC5C(O)C3O)[C@H]3COC(=O)[C@H]23)OCO4)cc(OC)c1OC` (stereo not given in full), the growth is 22.4% with NCI-H23 lung; 75.9% with NCI-H226 lung; 44.2% with NCI-H322M lung; 29.6% in the assay on HOP-62 NSCLC; 20.8% in the assay with NCI-H460 lung; 37.7% in the assay on HOP-92 NSCLC. The growth in the assay with NCI-H522 lung is 17.5%; with A549/ATCC NSCLC, 64.8%; in the assay on 786-0 renal, 64%; in the assay with COLO 205 colon, -77.6% (active); in the assay with DU-145 prostate it was 57%; in the assay on K-562 leukemia, 15.9%. Further, the growth in the assay on MDA-MB-231 breast is 66.3%; with RXF 393 renal, 65.7%; in the assay with SF-268 CNS, 29.3%; with SF-295 CNS, 35.8%; in the assay with SF-539 CNS it was 19.4%; with UACC-257 melanoma, 57.5%. For the same molecule, the growth in the assay with M14 melanoma is 33.2%.
Take `O=[N+]([O-])C=C(c1ccccc1)c1ccccc1`: the growth in the assay with NCI-H23 lung was 81.9%; in the assay with NCI-H226 lung it was 88.6%; in the assay with NCI-H322M lung it was 88%; in the assay on HOP-62 NSCLC it was 73.7%; with NCI-H460 lung, 88.4%; with HOP-92 NSCLC it was 63.9%. Further, the growth with NCI-H522 lung was 72.7%; in the assay with A549/ATCC NSCLC, 79.5%; in the assay on 786-0 renal, 89.2%; in the assay with COLO 205 colon, 114%; with DU-145 prostate it was 87.7%; in the assay on K-562 leukemia it was 29.4%. The growth with MALME-3M melanoma is 80.2%; in the assay on RXF 393 renal, 78.5%; in the assay with SF-268 CNS it was 85.7%; with SF-295 CNS it was 89.3%; in the assay on SF-539 CNS, 88.2%; in the assay on UACC-257 melanoma, 84%. The growth in the assay with M14 melanoma was 79.4%.
With `CC(C)(C)CC(C)(C)c1ccc(OCCOCCSC(=N)N)cc1`, the growth in the assay with NCI-H23 lung is 30.8%; with NCI-H226 lung it was 92.4%; in the assay on NCI-H322M lung it was 67.9%; in the assay with HOP-62 NSCLC, 96.1%; with NCI-H460 lung it was 23.4%; with HOP-92 NSCLC, 37%. In addition, the growth is -3.81% (active) in the assay with NCI-H522 lung; 68.8% with A549/ATCC NSCLC; -36% (active) in the assay on 786-0 renal; -80.6% (active) in the assay on COLO 205 colon; 53.8% in the assay with DU-145 prostate; 3.14% (active) with K-562 leukemia. Further, the growth in the assay with MALME-3M melanoma was -60.8% (active); in the assay with RXF 393 renal, -36.3% (active); with SF-268 CNS, 69%; in the assay with SF-295 CNS it was 36.9%; with SF-539 CNS it was 64.3%; with UACC-257 melanoma it was 73%. For the same molecule, the growth in the assay on M14 melanoma was -67.7% (active).
Consider `CC1=CC(=NC(=O)CBr)C=C/C1=N\S(=O)(=O)c1ccccc1`, for which the growth was 80.2% with NCI-H23 lung; 68.3% in the assay with NCI-H226 lung; 107% in the assay on NCI-H322M lung; 75.1% with HOP-62 NSCLC; 98.4% with NCI-H460 lung; 52.9% in the assay on HOP-92 NSCLC. Further, the growth was -80.4% (active) in the assay with NCI-H522 lung; 87% in the assay on A549/ATCC NSCLC; 53.6% with 786-0 renal; 59.5% with COLO 205 colon; 76.8% in the assay on DU-145 prostate; 21.9% in the assay on MALME-3M melanoma. For the same molecule, the growth is 67.5% in the assay on MDA-MB-231 breast; 82.4% in the assay on RXF 393 renal; 64.8% with SF-268 CNS; 91.6% in the assay on SF-539 CNS; 72.8% in the assay with M14 melanoma.
In the case of `CC1(C)OC2C(COC(c3ccccc3)(c3ccccc3)c3ccccc3)OC(c3c[nH]c4c(N)ncnc34)C2O1` (stereo not given), the growth was 62.9% in the assay on NCI-H23 lung; 72.9% in the assay with NCI-H226 lung; 71.3% with NCI-H322M lung; 81.6% with HOP-62 NSCLC; 41.1% with NCI-H460 lung; 59.5% in the assay on HOP-92 NSCLC. Moreover, the growth in the assay with NCI-H522 lung was 55.9%; in the assay on A549/ATCC NSCLC, 44.7%; in the assay on 786-0 renal, 62.8%; with COLO 205 colon it was 68.3%; in the assay with K-562 leukemia, 32.4%; in the assay on MALME-3M melanoma, 93.5%. The growth in the assay with MDA-MB-231 breast is 75.7%; in the assay with RXF 393 renal it was 79%; in the assay on SF-268 CNS, 57.4%; with SF-295 CNS, 57.9%; with SF-539 CNS, 90%; in the assay with UACC-257 melanoma, 74.9%. Also, in the assay with M14 melanoma, the growth is 52.5%.

These data come from PubChem BioAssay (NCI).
